High-throughput results: PubChem BioAssay, several laboratories
A selection: hits, their analogues and other compounds. The true share with any hit is near 2%.
EWS-Fli inh – EWS/Fli-driven NR0B1 reporter inhibitors, primary screen, A673 cells, NR0B1 luciferase, luminescence, MLPCN library | inhibition, % at 12.6 µM | 0.67% of 350,000 active | viability-normalised;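 active means mean inhibition of at least 50% after viability correction, with every replicate also passing that limit; inconclusive means mean reaches 50% but only one of two replicates passes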;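 further: firefly luciferase signal divided by Alamar Blue viability fluorescence both relative to DMSO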
KKLEB tox – cytotoxicity in KKLEB CF airway cells, primary screen, cytotoxicity control for CF NF-kB inhibitor project, cell-based, uHTS, fluorescence assay plates; KKLEB CF airway cells viability, ATPlite luminescence, overnight; active compounds read low; cells stimulated with P. aeruginosa culture filtrate; activity change (cytotoxicity), % at 5 µM; 0.36% of 360,000 active; AID 602141, 2011;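 active means corrected activity change at or below -50% at 5 µM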
CF NFkB block – inhibitors of PAF-induced NF-kB signaling, primary screen, cell-based, GFP fluorescence, uHTS; KKLEB NF-kB-GFP reporter, GFP fluorescence overnight; inhibition, % at 5 µM; AID 588850, 2011; 0.86% of 360,000 active;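 active means at least 50% inhibition at 5 µM, scaled per plate between neutral and stimulator controls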;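 further: PAF is a Pseudomonas aeruginosa culture filtrate used as stimulus; plate controls were PAF-stimulated DMSO wells for no effect and unstimulated DMSO wells for full effect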
PAX8 reporter – inhibitors of PAX8-driven TPO luciferase reporter, primary screen, RMG-I cells, single concentration; SteadyGlo, 24 h; inhibition, % at 12.6 µM; 1.2% of 360,000 active;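 active means mean replicate inhibition at least 60% with every replicate also reaching 60%; inconclusive means only one of the two criteria is met; inactive means mean below 60% and not all replicates reaching 60%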;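 further: luciferase light reporting Pax8 driven TPO promoter activity; plate controls were median of neutral control wells for no effect and mitoxantrone controls for full effect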
LGR2 antag – inhibitors of bursicon-induced LGR2 CRE-luciferase signal, primary screen, cell-based, HEK293, CRE-luciferase reporter, bursicon stimulation; Drosophila bursicon receptor LGR2 (rickets); bursicon-stimulated, 4 h; inhibition, % at 9.99 µM; 0.35% of 380,000 active; AID 720647, 2013;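 active means drop in luminescence signal, shown as inhibition above about 50% in the replicate tests, limit read from the data, passing the limit was not always enough; inconclusive means probably only some replicates passing the limit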;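 further: agonist challenge used bursicon conditioned medium at about half maximal strength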
Shn3 3UTR inh – reduction of Shn3 3'UTR firefly luciferase signal, primary screen, Schnurri-3 inhibitor project, cell-based, Clone20 osteoblasts, set 2 | Clone20 osteoblast Shn3 3'UTR firefly luciferase, 24 h | inhibition, % at 12.5 µM | 0.52% of 360,000 active | AID 588674, 2011;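 active means mean inhibition of at least 75% with every replicate also reaching 75%; inconclusive means mean inhibition at least 75% but some replicate below; inactive means mean inhibition below 75%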;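 further: 0% = median of neutral control wells and 100% = pilot-screen positive control compound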
The depositor's hits bear a star; ? = inconclusive; . = no result shown.

SMILES	EWS-Fli inh	KKLEB tox	CF NFkB block	PAX8 reporter	LGR2 antag	Shn3 3UTR inh
C[C@H]1CN([C@@H](C)CO)C(=O)c2cc(NS(=O)(=O)c3ccccc3)ccc2O[C@H]1CN(C)Cc1ccc(Oc2ccccc2)cc1	7	.	.	-22	-12	.
CCCNC(=O)Nc1ccc2c(c1)OC[C@H](C)N(Cc1ccc(-c3ccccn3)cc1)C[C@@H](C)[C@@H](OC)CN(C)C2=O	24	.	.	100*	-10	.
CCCC(=O)O[C@]1(C(=O)COC(C)=O)CC[C@H]2[C@@H]3C[C@H](F)C4=CC(=O)C=C[C@]4(C)[C@@]3(F)[C@@H](O)C[C@@]21C	-2	-14	63*	-5	6	26
C[C@H](CO)N1C[C@H](C)[C@@H](CN(C)Cc2ccc(Oc3ccccc3)cc2)Oc2ccc(NC(=O)Cc3cn(C)c4ccccc34)cc2CC1=O	14	.	.	65*	23	.
COc1cccc(N=Nc2ccc(O)c3ncccc23)c1	-25	-81*	100*	48	-46	80
CCOC(=O)/C=C/C(=O)Nc1ccc(Oc2ccccc2)cc1	13	-5	-35	14	102*	2
CC(C)N=c1scc(-c2ccco2)n1/N=C/c1ccc(O)c(O)c1	.	-14	2	.	-37	94*
CCN(C[C@@H]1N[C@H](CO)[C@H]1c1ccc(-c2ccc(F)cc2)cc1)C(=O)COC	11	.	.	-60	-4	.
COc1ccc(C#Cc2c(-c3ccc(OC)cc3)oc3ccc(-c4ccc(OC)cc4)cc23)cc1	-11	-24	21	-5	14	1
O=C(C[C@@H]1C[C@H]2c3cc(NC(=O)NC4CCCC4)ccc3O[C@H]2[C@H](CO)O1)NCc1ccc(Oc2ccccc2)cc1	60*	.	.	66*	-2	.
Nc1ccc(S(=O)(=O)NNC(=O)C(=O)NNc2ccccc2)cc1	-9	8	1	1	3	-13
C[C@@H]1CN([C@@H](C)CO)C(=O)c2cc(NS(=O)(=O)c3cccs3)ccc2O[C@@H](C)CCCCO[C@H]1CN(C)Cc1ccccc1	28	.	.	-3	-15	.
COc1ccc(-c2cc3ccc(OC)cc3cn2)cc1	58*	-48	-23	18	67*	-11
CC(C)Cc1nc2n[nH]c(N)c2c2c1CCCC2	.	0	22	.	.	-5
COc1ccc(OC)c(Nc2cc3ccccc3c(=O)[nH]2)c1	62*	-5	10	9	-7	0
CO[C@H]1CN(C)C(=O)c2ccc(NC(=O)C3CC3)cc2OC[C@@H](C)N(CC2CCCC2)C[C@@H]1C	15	.	.	1	8	.
CCOC(=O)c1sc(NC(=O)Nc2ccccc2)cc1C	-39	-51*	28	-208	.	18
O=[N+]([O-])c1cc(-c2ncccn2)c([N+](=O)[O-])s1	61*	10	16	9	17	5
c1ccc(-c2nc(-c3ccccn3)nc(-c3ccccn3)n2)nc1	-1	-15	-8	15	3	4
COc1ccc(C[C@H](N)C(=O)N[C@H]2[C@@H](O)[C@H](n3cnc4c(N(C)C)ncnc43)O[C@@H]2CO)cc1	6	7	-18	117*	7	5
OC[C@H]1O[C@@H](n2cnc3c(NC4CCCC4)nc(Cl)nc32)[C@H](O)[C@@H]1O	-3	0	-8	12	8	32
COc1ccc(/C=N/Nc2cc(N3CCCC3)nc(N3CCCC3)n2)cc1	6	-34	19	68*	7	78
Cn1c(=O)n(C)c2cc([N+](=O)[O-])c(N3CCN(S(=O)(=O)c4ccc(C(C)(C)C)cc4)CC3)cc21	.	12	-6	.	.	85*
Fc1ccccc1-c1nc(-c2ccccc2)no1	.	4	-1	-115	.	-27
N#Cc1cccc(-c2ccc(C3[C@@H]4CN(C(=O)c5ccc6c(c5)OCO6)C[C@H]3N4)cc2)c1 (stereo partly specified)	-5	.	.	6	-18	.
SMILES	EWS-Fli inh	KKLEB tox	CF NFkB block	PAX8 reporter	LGR2 antag	Shn3 3UTR inh
CCOc1ccc(C(=O)NCCc2ccccc2)cc1	59*	-3	2	.	78*	-1
Cc1ccc(-c2nc3ncccc3o2)cc1NC(=O)c1cccs1	-11	7	-20	11	8	-18
Cc1ccnc(N/C=C(/NC(=O)c2ccccc2)C(=O)N/N=C\c2ccc(F)cc2)n1	.	2	-2	.	.	94*
CC(=O)N(Cc1cc2c(C)cc(C)cc2[nH]c1=O)C1CCCCC1	.	1	7	.	.	0
Cc1cc(C(C#N)c2ccc(Cl)cc2)c(Cl)cc1NC(=O)c1cc(I)cc(I)c1O (stereo unspecified)	1	-12	62*	3	.	4
Cc1ccc(S(=O)(=O)N2CCCCC2)cc1NC(=O)Cc1c[nH]c2ccccc12	19	10	-3	153*	43	-2
COc1ccc(C(NC(=O)c2c(F)c(F)c(F)c(F)c2F)c2ccccc2)cc1 (stereo unspecified)	62*	-12	-14	-3	67*	41
CCCN(C)C[C@H]1Oc2cc(C#CCC(C)C)ccc2S(=O)(=O)N([C@@H](C)CO)C[C@H]1C	6	.	.	.	2	.
Cc1ccc(S(=O)(=O)N2C[C@H](O)COC[C@H]3O[C@@H](CC(=O)N4CCc5ccccc5C4)CC[C@@H]32)cc1	-5	.	.	17	-3	.
CCN1CCN(Cc2ccc(NC(=O)c3cc(NC(=O)c4nccnc4N)cc(OC)c3)cc2C(F)(F)F)CC1	1	-16	42	-13	34	-38
COc1ccc(-c2cc(=O)oc3c(C)c(OCC(=O)N(C)C)ccc23)cc1	14	5	-28	3	-8	2
CC(C)C1CC(N(C)C)=CC(=S)N1 (stereo unspecified)	16	.	.	78*	7	.
COc1ccc(S(=O)(=O)Nc2cccc3c2O[C@H](CN(C)Cc2ccc(C(=O)O)cc2)[C@H](C)CN([C@H](C)CO)C3=O)cc1	-10	.	.	.	6	.
O=S(=O)(c1cc(F)ccc1F)N1CCC2(CC1)OCCO2	.	5	22	9	0	8
COc1cc(-c2cc(C(=O)NCc3ccco3)c3ccccc3n2)cc(OC)c1OC	11	-5	-21	7	3	13
O=C1c2ccccc2C(=O)N1C[C@@H]1CCCN(Cc2ccc(OCCO)cc2)C1	-9	.	.	9	.	.
O=[N+]([O-])c1c(NCCCO)cc(SCc2ccco2)c2nonc12	1	-11	6	6	-9	-38
CCCNC(=O)N1C[C@@H](O)COC[C@@H]2O[C@@H](CC(=O)NCc3ccc(Cl)c(Cl)c3)CC[C@H]21	-7	.	.	9	-3	.
